Screens (PubChem)
In the library only some 7.8% were active in any assay of this set; here they are far more common.
HCMV antiviral – blocks human cytomegalovirus replication; AID 1259415; HFF cells, HCMV-luciferase reporter, 72 h; hits give low values; hit rate 4.5% among 410,000; activity change, negative = inhibition, % at 57.5 µM; in the data active = activity change below about -60%; inconclusive = no clear call, values can overlap the other calls; inactive = above about -39%
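Steps: HFFs plated, 16 h 37C; compounds added; HCMV-luciferase added to MOI 1 PFU/cell; 72 h 37C; OneGlo reagent, 5 min room temperature; luminescence read, normalized to controls.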
Vaccinia mCherry – vaccinia inhibition (mCherry reporter); Vaccinia virus mCherry reporter infection, fluorescence; Potency, µM (doses to about 36.5 µM), inactives show at the highest dose activity change, negative = inhibition, hits mostly inhibitors; hit rate 0.63% among 310,000; AID 720579; calls by dose curve; tested in A549 cells; also: potency is read from the fitted curve at half-maximal effect; nearly all actives have a fitted effect of over 35% in size
HCV inh – inhibitors of hepatitis C virus infection. Potency, µM (highest dose often 41.8 µM), inactives show at the top dose activity change, negative = inhibition, hits mostly inhibitors. hit rate 3.4% among 340,000. Huh7.5.1 HCVcc-Cre infection, luciferase reporter, 44 h. AID 651820; active = well fitted inhibition curve with a large enough effect; inconclusive = small, poorly fitted or top-dose-only effect, or another doubt; inactive = no such curve, though single readings can be large or run the other way; also: potency is read from the fitted curve at half-maximal effect
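Cells seeded at 1,000/well and cultured 4 h, then compounds added followed by HCVcc-Cre virus (~0.5 moi). After 44 h further culture, luciferase substrate was added, plates held 15 min at room temperature, and luminescence read for 15 sec.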
MARV entry inh – blocks Marburg virus binding to or entry into cells; Potency, µM (titrated, usually from 37.8 µM), without a hit: top-dose activity change, negative = inhibition, usual class: inhibitors; hit rate 1.8% among 300,000; Marburg virus pseudotyped entry inhibition, cell reporter; calls by dose curve; tested in HEK293 cells; also: potency is read from the fitted curve at half-maximal effect
LASV entry inh – Lassa virus entry inhibition; Lassa virus pseudotype entry inhibition, cell reporter; hit rate 1.2% among 300,000; Potency, µM (highest dose often 37.9 µM), for the others: at the top dose activity change, negative = inhibition, most hits filed as inhibitors; AID 540256; calls by dose curve; tested in HEK293 cells; also: potency is read from the fitted curve at half-maximal effect; nearly all actives have a fitted effect of over 50% in size
Vaccinia Venus – inhibitors of vaccinia virus (Venus reporter); Vaccinia virus Venus reporter expression, fluorescence; Potency, µM (top dose mostly 36.5 µM), inactives show at the top dose activity change, negative = inhibition, hits mostly inhibitors; hit rate 0.46% among 330,000; AID 720580; calls by dose curve; tested in A549 cells; also: potency is read from the fitted curve at half-maximal effect; nearly all actives have a fitted effect of over 30% in size
Starred values were filed as active, the others as inactive; [ ] = remark or other dose. % is scaled to controls: 0 for no effect and ±100 for the full control effect.

Screening Cc1ccccc1N/C(SCc1cccc(Br)c1)=C(/C#N)C(N)=O returned HCMV antiviral -68*, Vaccinia mCherry inactive, HCV inh -25%, MARV entry inh 17%, LASV entry inh -21% and Vaccinia Venus -8%.
Screening O=c1c2ccccc2nc(CSc2ncnc3nc[nH]c23)n1-c1ccccc1 returned HCMV antiviral -5, HCV inh 1%, MARV entry inh 12% and LASV entry inh -5%.
Screening CC(C)(C)OC(=O)NCCCCCc1cn([C@@H](CO)C(=O)NCCCCCCCCCCC(=O)N2CCN(C(=O)OC(C)(C)C)CC2)nn1 returned HCMV antiviral -95*, Vaccinia mCherry inconclusive, HCV inh inconclusive and Vaccinia Venus inconclusive.
Screening c1ccc(Nc2nc(-c3ccccn3)cs2)cc1 returned HCMV antiviral 143, Vaccinia mCherry -29%, HCV inh inconclusive, MARV entry inh inconclusive, LASV entry inh inconclusive and Vaccinia Venus -27%.
For Cc1ccc(C)c(N2CCN(S(=O)(=O)c3c(C)noc3/C=C/N(C)C)CC2)c1 the results were HCMV antiviral -10, HCV inh inconclusive, MARV entry inh 13µM*, LASV entry inh inconclusive and Vaccinia Venus -14%.
Screening COc1ccc(NC(=O)CN2C(=O)CC(c3ccco3)Sc3ccccc32)cc1OC (stereo not given) returned HCMV antiviral -27, Vaccinia mCherry -11%, MARV entry inh 9%[46.1 µM] and Vaccinia Venus -6%.
Screening CCOC(=O)C1=C(C)Nc2sc(C(=O)c3ccc(F)cc3)c(N)c2C1c1ccc(C(=O)OC)cc1 (stereo not given) returned HCMV antiviral -40, Vaccinia mCherry inactive, HCV inh 7.1µM*, MARV entry inh inconclusive, LASV entry inh inconclusive and Vaccinia Venus -8%.
Screening Cc1cccc(NC(=O)c2cc(S(=O)(=O)c3ccccc3)ccc2Cl)c1 returned HCMV antiviral -107*, HCV inh 7.9µM*, MARV entry inh inconclusive, LASV entry inh inconclusive and Vaccinia Venus inconclusive.
`COc1cc(OC)c(NC(=O)c2nn(C)c3c2COc2ccccc2-3)cc1Cl` gave HCMV antiviral -15, Vaccinia mCherry -16%, MARV entry inh -17%[46.1 µM], LASV entry inh -28%[46.1 µM] and Vaccinia Venus -10%.
`CCN(CC)CCN1C(=O)C(=O)/C(=C(\O)c2ccc(Cl)cc2)[C@@H]1c1ccncc1` gave MARV entry inh 2%.
For COc1ccc(NC(=O)c2cccc(S(=O)(=O)Nc3ccc(Br)cc3)c2)cn1 the results were HCMV antiviral -90*, Vaccinia mCherry inconclusive, HCV inh inconclusive, MARV entry inh inconclusive, LASV entry inh inconclusive and Vaccinia Venus inconclusive.
For CC(C)=CCC/C(C)=C/CO/N=C1/C[C@@H](O)[C@@H](O)[C@@H]2[C@@H]3C(=O)N(Cc4ccc5c(c4)OCO5)C(=O)[C@H]3CC[C@@H]12 the results were MARV entry inh -17%[14.2 µM].
Cc1ccc2nc(-c3cc(NC(=O)COc4ccc(C)c(C)c4)ccc3Cl)oc2c1 was read as HCMV antiviral 49, Vaccinia mCherry -11%, MARV entry inh 14%[46.1 µM], LASV entry inh -1%[46.1 µM] and Vaccinia Venus -13%.
For CCC(C)n1c(=N)c(C(=O)NCc2ccco2)cc2c(=O)n3cc(C)ccc3nc21 (stereo not given) the results were HCMV antiviral -26, Vaccinia mCherry -9%, MARV entry inh 1%[46.1 µM], LASV entry inh inconclusive and Vaccinia Venus -15%.
Screening Cc1ccc(OCc2nnc(SCc3nc4ccccc4[nH]3)n2Cc2ccco2)cc1 returned HCMV antiviral -69*, HCV inh 10µM*, MARV entry inh inconclusive, LASV entry inh inconclusive and Vaccinia Venus inconclusive.
For Cc1ccc(CNC(=O)CSc2nc3n[nH]c(C)c3c(=N)n2-c2ccccc2Cl)cc1 the results were HCMV antiviral -4, Vaccinia mCherry -6%, LASV entry inh 5%[46.1 µM] and Vaccinia Venus -3%.
`Cc1cc(NS(=O)(=O)c2ccc(NC(=O)c3cc(-c4cccnc4)nc4ccc(Cl)cc34)cc2)no1` gave HCMV antiviral -2, HCV inh 52%, MARV entry inh 4% and LASV entry inh -10%.
`CN(C)S(=O)(=O)c1ccc(C(=O)NCCSc2c(-c3ccccc3)[nH]c3ccccc23)cc1` gave HCMV antiviral -72*, Vaccinia mCherry inconclusive, MARV entry inh -5%[46.1 µM], LASV entry inh inconclusive and Vaccinia Venus inconclusive.
For CC1(C)O[C@H]2[C@@H](O1)[C@@H](C(=O)Nc1ccccc1O)O[C@@H]1OC(C)(C)O[C@@H]12 the results were HCMV antiviral -1, Vaccinia mCherry -1%, MARV entry inh -4%[46.1 µM], LASV entry inh -3%[46.1 µM] and Vaccinia Venus -12%.
Screening O=C(c1cc2c(=O)oc3ccccc3c2s1)N1CCN(c2cccc(Cl)c2)CC1 returned HCMV antiviral -62*, Vaccinia mCherry 4%, MARV entry inh 0%[46.1 µM], LASV entry inh -17%[46.1 µM] and Vaccinia Venus -6%.
For Cc1ccc(NC(=O)CCS(=O)(=O)c2ccc(Br)s2)c(Br)c1 the results were HCMV antiviral -7, Vaccinia mCherry inconclusive, MARV entry inh 2%[46.1 µM], LASV entry inh -10%[46.1 µM] and Vaccinia Venus inconclusive.
`NS(=O)(=O)C#Cc1ccccc1` gave MARV entry inh inconclusive and LASV entry inh 5.8µM*.
Screening O=C(N/N=C\c1cc(Cl)ccc1O)c1ccc(S(=O)(=O)N2CCCCC2)cc1 returned HCMV antiviral -103*, Vaccinia mCherry 13µM*, HCV inh 3.5µM*, MARV entry inh inconclusive, LASV entry inh inconclusive and Vaccinia Venus inconclusive.
Screening O=C(CN1C(=O)/C(=C/c2ccccc2)Sc2ccccc21)NCCCN1CCOCC1 returned HCMV antiviral -62* and HCV inh -17%.
`Cc1ccc(Cc2cnc(NC(=O)c3cccs3)s2)cc1` gave HCMV antiviral 75, Vaccinia mCherry inconclusive, HCV inh inconclusive, MARV entry inh inconclusive, LASV entry inh inconclusive and Vaccinia Venus inconclusive.
O=S(=O)(/C=C/c1ccccc1)N1CCN(c2nc(-c3cccnc3)nc3ccccc23)CC1 was read as HCMV antiviral inconclusive, Vaccinia mCherry inactive, HCV inh inconclusive, MARV entry inh 11µM*, LASV entry inh inconclusive and Vaccinia Venus -1%.
Cc1ccc(C(=O)O/N=C(\N)c2ccccn2)c(Cl)c1 was read as HCMV antiviral -80* and HCV inh -28%.
`Cc1ccc(C(=O)NC2CCCCCCC2)c(Cl)c1` gave HCMV antiviral -79* and HCV inh 15%.
`COc1ccc(-n2c(C)c(C(C)=O)c3cc(O)ccc32)cc1` gave HCMV antiviral -65*, HCV inh -6% and MARV entry inh -9%.
